Test [1] is described as follows: qHTS assay to identify small molecule antagonists of the thyroid receptor (TR) signaling pathway - cell viability counter screen (AID 743064). Further: nearly all actives have a fitted effect of over 50% in size. Further: potency means the concentration at half of the fitted maximal effect. The method in brief:
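GH3.TRE-Luc cells, 4 h pre-plating; cpd + T3 1 nM final; 37 °C 23.5 h; CellTiter-Fluor 30 min; fluorescence read.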
Background: Quantitative high-throughput screening tests each substance at several concentrations.

Test [2] can be described thus: qHTS assay to identify small molecule antagonists of the thyroid receptor (TR) signaling pathway (AID 743065). Further: nearly all actives have a fitted effect of over 55% in size. Further: potency means the concentration at half of the fitted maximal effect. The method in brief: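 GH3.TRE-Luc rat pituitary cells carrying two TR response elements driving luciferase were plated for 4 h, given compound plus 1 nM T3 (final), and incubated 23.5 h at 37 C. ONE-Glo luminescence measured reporter inhibition; CellTiter-Fluor fluorescence tracked cytotoxicity.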

The test system of test [3] is thyroid hormone receptor (rat, GH3 cells). The test can be described thus: qHTS assay to identify small molecule agonists of the thyroid receptor (TR) signaling pathway (AID 743066; calls by dose curve).
Test [4] has as its target Estrogen receptor (Homo sapiens) (UniProt P03372). The experiment in a line: qHTS assay to identify small molecule antagonists of the estrogen receptor alpha (ER-alpha) signaling pathway (AID 743069; active means well fitted curve in the direction sought with a large enough effect in the signal ratio in the repeat runs, not every such curve was filed as active; inconclusive means weak or mixed curves, or effect the other way; inactive means no such curve, though single readings can be large or run the other way; the % refers to the signal ratio; further: potency means the concentration at half of the fitted maximal effect). The method in brief: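 Screening used a UAS-driven beta-lactamase reporter integrated into HEK293 cells expressing ER-alpha, stimulated with 17beta-estradiol alongside test compounds over 18 hr at 37C; signal came from LiveBLAzer B/G FRET fluorescence.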

Test [5] in a line: qHTS assay to identify small molecule antagonists of the estrogen receptor alpha (ER-alpha) signaling pathway - cell viability counter screen (AID 743074; calls by dose curve; further: nearly all actives have a fitted effect of over 45% in size; further: potency means the concentration at half of the fitted maximal effect).
In test [6] the target is Estrogen receptor (Homo sapiens) (UniProt P03372). The test can be described thus: qHTS assay to identify small molecule agonists of the estrogen receptor alpha (ER-alpha) signaling pathway (AID 743075; calls by dose curve).
For test [7] the target is unchanged. The experiment in a line: qHTS assay to identify small molecule agonists of the estrogen receptor alpha (ER-alpha) signaling pathway using the BG1 cell line (AID 743079). Further: nearly all actives have a fitted effect of over 20% in size. Further: potency means the concentration at half of the fitted maximal effect. Particulars: BG1Luc4E2 cells, ERE-luciferase agonist, 22 h; activation: at 70.3 µM (top of the series).
Test [8] in a line: qHTS assay to identify small molecule antagonists of the estrogen receptor alpha (ER-alpha) signaling pathway using the BG1 cell line (AID 743080; calls by dose curve; further: nearly all actives have a fitted effect of over 25% in size; further: potency means the concentration at half of the fitted maximal effect). To be noted: BG1Luc4E2 ERE-luciferase antagonist mode, luminescence; activity change, negative = inhibition: at 70.3 µM (top of the series). The method, boiled down:
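Antagonist mode: compounds in DMSO were pinned onto BG1-Luc-4E2 cells alongside 17beta-estradiol agonist, incubated 21.5 h, and ERE-driven luciferase measured with ONE-Glo. Cytotoxicity was multiplexed using CellTiter-Fluor fluorescence.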

The nature of test [9]: qHTS assay to identify small molecule antagonists of the estrogen receptor alpha (ER-alpha) signaling pathway using the BG1 cell line - cell viability counter screen (AID 743081).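 Further: compound given together with 17beta-estradiol as the ER stimulus; nearly all actives have a fitted effect of over 45% in size.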 Further: potency means the concentration at half of the fitted maximal effect.
The target in a further test is Aromatase (Homo sapiens) (UniProt P11511). The test can be described thus: qHTS assay to identify aromatase inhibitors (AID 743083). Further: nearly all actives have a fitted effect of over 55% in size. Further: potency means the concentration at half of the fitted maximal effect.

“And” between values parts separate entries of the source, which are not always exact repeats. Equal entries are not always repeated. A structure can be active in one record and inactive in another. The source made the active and inactive calls. Unless noted, the call rests on the fitted dose curve; in most records, active means well fitted curve in the direction sought with a large enough effect in the repeat runs; inconclusive means weak or mixed curves; inactive means no such curve, though single readings can be large; an effect the other way counts as inactive or inconclusive.

Chain of Estrogen receptor (Homo sapiens) (P03372 whole entry, looked up): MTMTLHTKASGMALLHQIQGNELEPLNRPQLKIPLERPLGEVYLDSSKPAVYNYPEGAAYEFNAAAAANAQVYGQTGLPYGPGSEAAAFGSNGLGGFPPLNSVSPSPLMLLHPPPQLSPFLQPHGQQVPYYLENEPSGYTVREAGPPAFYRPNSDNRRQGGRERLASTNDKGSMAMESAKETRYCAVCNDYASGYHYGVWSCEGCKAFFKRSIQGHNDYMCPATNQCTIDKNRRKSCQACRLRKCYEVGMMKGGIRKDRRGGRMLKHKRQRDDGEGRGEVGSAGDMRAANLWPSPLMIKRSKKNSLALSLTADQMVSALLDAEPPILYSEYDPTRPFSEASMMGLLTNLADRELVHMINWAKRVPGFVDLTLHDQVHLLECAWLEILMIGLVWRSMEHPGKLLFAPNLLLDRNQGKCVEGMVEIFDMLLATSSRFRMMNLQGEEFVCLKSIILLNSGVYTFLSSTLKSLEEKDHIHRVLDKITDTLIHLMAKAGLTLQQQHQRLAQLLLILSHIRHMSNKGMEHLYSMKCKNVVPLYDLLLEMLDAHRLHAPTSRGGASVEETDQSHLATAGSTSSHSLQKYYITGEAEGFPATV
Chain of Aromatase (Homo sapiens) (P11511 whole entry, looked up): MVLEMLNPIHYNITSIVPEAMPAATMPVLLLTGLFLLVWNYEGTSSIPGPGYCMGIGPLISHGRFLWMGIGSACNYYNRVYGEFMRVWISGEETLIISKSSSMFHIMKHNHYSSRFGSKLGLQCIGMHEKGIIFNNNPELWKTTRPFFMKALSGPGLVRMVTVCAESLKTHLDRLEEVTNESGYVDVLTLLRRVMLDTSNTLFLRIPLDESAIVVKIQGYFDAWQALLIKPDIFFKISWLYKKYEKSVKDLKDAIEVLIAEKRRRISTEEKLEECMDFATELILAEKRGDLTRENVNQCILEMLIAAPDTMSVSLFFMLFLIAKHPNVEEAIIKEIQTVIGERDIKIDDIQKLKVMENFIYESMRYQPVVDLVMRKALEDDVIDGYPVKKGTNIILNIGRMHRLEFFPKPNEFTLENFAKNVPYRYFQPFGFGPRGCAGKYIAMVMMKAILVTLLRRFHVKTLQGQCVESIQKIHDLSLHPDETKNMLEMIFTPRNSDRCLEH

In the case of `CCN(CC)CCOC(=O)C1(C2CCCCC2)CCCCC1`, the Potency is 26.6 µM (active) in test [1], 23.7 µM (active) in test [2] and 29.8 µM (active) with Aromatase (Homo sapiens). Besides, the Potency entry in test [3], in test [4], in [5], in [6], in test [7] and in [8] was “inactive” each time. Further, the Potency result in test [9] is “inactive”.
`C(=C/c1ccccc1)/c1ccccc1`: the Potency result in [1], in test [2], in test [3], in test [4], in test [5] and in test [6] was “inactive” each time. Also, the Potency result (in test [7]; in test [8]; in test [9]; in the test with Aromatase (Homo sapiens)) was “inactive” each time.
Take `COC(=O)C1=C(C)NC(C)=C(C(=O)OCCCN2CCC(c3ccccc3)(c3ccccc3)CC2)C1c1cccc([N+](=O)[O-])c1` (centres undefined): the Potency in test [1] is 11.9 µM (active); in test [2] it was 7.5 µM (active).
Turning to `CCOC(=O)[C@@](C)(N)Cc1ccc(O)c(O)c1`, the Potency result in test [1], in [2], in test [3], in [4], in test [5] and in [6] was “inactive” in each case. In addition, the Potency result (in [7]; in [8]; in test [9]; with Aromatase (Homo sapiens)) was “inactive” each time.
On to `CCC(=O)OCCc1ccccc1`, for which the Potency result in test [1], in test [2], in test [3], in [4], in test [5] and in test [6] was “inactive” throughout. The Potency entry in test [7], in test [8] and in test [9] was “inactive” each time.
In the case of `CCOC(=O)N1CCC(=C2c3ccc(Cl)cc3CCc3cccnc32)CC1`, the Potency is 26.6 µM (active) and 27.3 µM (active) in test [1]; 11.9 µM (active) and 9.69 µM (active) in [2]; 26.8 µM [inconclusive] (active) in test [4]; “inactive and 61.1 µM (active)” in [8]. Besides, the Potency entry in test [3], in test [5], in [6] and in test [9] was “inactive” in each case.
As for `CC1=C(/C=C/C(C)=C/C=C/C(C)=C\C=O)C(C)(C)CCC1`, the Potency in test [1] is 25.8 µM (active); in test [2] it was 29 µM (active). Further, the Potency entry in test [3] was “inactive”.
As for `CC(CN(C)C)CN1c2ccccc2CCc2ccccc21` (centres undefined), the Potency in [1] was 4.52 µM (active); in [2], 11.4 µM (active). For the same compound, the Potency entry in test [3], in test [4], in [5], in test [6], in test [7] and in test [8] was “inactive” each time.
Turning to `C[Si](C)(C)Cl`, the Potency result in [1], in [2], in test [3], in [4], in test [5] and in test [6] was “inactive” in each case. The Potency result (in [7]; in test [8]; in [9]; in the test with Aromatase (Homo sapiens)) was “inactive” throughout.
With `ClC/C=C\CCl`, the Potency entry in test [1], in test [2], in [3], in test [4], in [5] and in [6] was “inactive” in each case. The Potency entry (in [7]; in [8]; in test [9]; with Aromatase (Homo sapiens)) was “inactive” in each case.
For `CCCCOC(=O)C(C)CC` (centres undefined), the Potency entry in [1], in test [2], in [3], in test [4], in test [5] and in test [6] was “inactive” in each case. Further, the Potency result (in [7]; in test [8]; in test [9]; with Aromatase (Homo sapiens)) was “inactive” each time.
On to `CNCC[C@H](Oc1cccc2ccccc12)c1cccs1`, for which the Potency in test [1] and in test [2] was 7.5 µM (active) throughout.
As to `COC(=O)CC#N`, the Potency result in [1], in [2], in test [3], in test [4], in [5] and in [6] was “inactive” each time. Also, the Potency result (in test [7]; in test [8]; in test [9]; with Aromatase (Homo sapiens)) was “inactive” throughout.
As to `O=Nc1ccc(NO)cc1`, the Potency entry in [1], in [2], in test [3], in [4], in [5] and in test [6] was “inactive” in each case. Further, the Potency entry (in test [7]; in test [8]; in test [9]; with Aromatase (Homo sapiens)) was “inactive” each time.
For `CCCCCCCC/C=C/CCCOC(C)=O`, the Potency result in test [1], in [2], in test [3], in test [4], in [5] and in [6] was “inactive” throughout. The Potency result (in test [7]; in test [8]; in test [9]; in the test with Aromatase (Homo sapiens)) was “inactive” throughout.
For `CCN=c1cc2oc3cc(NCC)c(C)cc3c(-c3ccccc3C(=O)OCC)c-2cc1C`, the Potency is 1.08 µM (active) and 1.22 µM (active) in [1]; 609 nM (active) and 1.09 µM (active) in test [2]; 48.8 nM [inconclusive] (active) and 155 nM [inconclusive] (active) in test [4]; 24.5 µM (active) and 21.9 µM (active) in test [5]; 172 nM (active) and 217 nM (active) in test [8]; 3.84 µM (active) and 5.45 µM (active) in [9]. Further, the Potency in the test with Aromatase (Homo sapiens) is 193 nM (active) and 137 nM (active). Besides, the Potency result in [3] and in [6] was “inactive” in each case.
Consider `CC(C)N=C(N)/N=C(\N)Nc1ccc(Cl)cc1`, for which the Potency result in test [1], in test [3], in test [4], in test [5], in [6] and in test [7] was “inactive” in each case. Further, the Potency result (in test [8]; in test [9]; in the test with Aromatase (Homo sapiens)) was “inactive” in each case. In addition, the Potency in test [2] is 2.54 µM (active).
On to `CCc1ccc(O)c(C(C)(C)C)c1`, for which the Potency in test [1] was 54.5 µM (active); in [2], 61.1 µM (active); in [7], 27.3 µM (active); with Aromatase (Homo sapiens) it was 68.6 µM (active). For the same compound, the Potency entry in test [3], in test [4], in test [5], in test [8] and in test [9] was “inactive” each time.
Consider `O=S(=O)(O)CCCN1CCOCC1`, for which the Potency result in test [1], in test [2], in test [3], in [4], in test [5] and in test [6] was “inactive” in each case. Also, the Potency entry (in test [7]; in [8]; in test [9]; with Aromatase (Homo sapiens)) was “inactive” each time.
On to `CCCC(CC)CCCCCCCN` (centres undefined), for which the Potency entry in [1], in test [2], in test [3], in [4], in test [5] and in test [6] was “inactive” throughout. The Potency entry (in test [7]; in test [8]; in [9]; in the test with Aromatase (Homo sapiens)) was “inactive” throughout.
For the compound `CC(COC(=O)c1ccccc1)OC(=O)c1ccccc1` (centres undefined), the Potency result in test [1], in test [2], in test [3], in test [4], in [5] and in test [6] was “inactive” each time. In addition, the Potency entry (in test [8]; in test [9]; with Aromatase (Homo sapiens)) was “inactive” in each case.
